# CYP2C19 inhib = blockers of cytochrome P450 2C19 activity – biochemical, luminescence, ADME assay, primary screen | CYP2C19 Supersomes, luciferin-H EGE luminescence, 30 min | hit rate 21% among 96,000 | inhibition, % at 5 µM;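 active = CYP2C19 inhibition above a set limit at 5 µM in the primary screen, cut at about 50% in these data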
# Target sequence (P33261 whole entry, looked up): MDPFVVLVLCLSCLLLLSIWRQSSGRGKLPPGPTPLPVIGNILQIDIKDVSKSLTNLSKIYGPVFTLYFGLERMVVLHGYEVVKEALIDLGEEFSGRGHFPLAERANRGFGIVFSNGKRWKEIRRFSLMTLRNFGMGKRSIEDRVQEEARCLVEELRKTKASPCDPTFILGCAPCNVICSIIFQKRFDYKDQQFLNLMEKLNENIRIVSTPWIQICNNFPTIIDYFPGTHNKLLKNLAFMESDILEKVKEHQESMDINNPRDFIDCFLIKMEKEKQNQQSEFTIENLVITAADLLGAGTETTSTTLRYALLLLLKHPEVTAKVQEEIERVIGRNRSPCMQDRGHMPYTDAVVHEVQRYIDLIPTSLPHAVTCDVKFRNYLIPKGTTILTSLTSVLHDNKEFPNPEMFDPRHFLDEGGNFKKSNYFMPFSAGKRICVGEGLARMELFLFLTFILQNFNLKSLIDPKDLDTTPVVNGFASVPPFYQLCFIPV
# CYP2C9 inh = blockers of cytochrome P450 2C9 activity – biochemical, luminescence, ADME assay, primary screen | CYP2C9 Supersomes, luciferin-H conversion | inhibition, % at 5 µM | hit rate 20% among 96,000 | AID 777, 2007;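 active = blocking of liver enzyme CYP2C9 beyond about 50% at 5 µM, limit read from the data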
# Mac1 fbg inh = inhibitors of CD11b/CD18 adhesion to fibrinogen, primary screen, K562 cells, luminescence; ATPlite luminescence; Mn2+ added to activate the integrin; inhibition, % at 10 µM; hit rate 0.54% among 93,000; Integrin beta-2 (Homo sapiens) + Integrin alpha-M (Homo sapiens), P05107+P11215;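 active = primary inhibition of 50% or more at 10 µM, then 40% or more on retest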
# Mac1 fbg enh = enhancers of CD11b/CD18 adhesion to fibrinogen, primary screen, K562 cells, luminescence; Integrin beta-2 (Homo sapiens) + Integrin alpha-M (Homo sapiens), P05107+P11215; ATPlite luminescence; activation, % at 10 µM; hit rate 0.07% among 93,000;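 active = 10 µM primary screen giving 50% or more activity, confirmed by 40% or more on retest at that dose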
# CYP2C19 act = human CYP2C19 activators, primary screen, biochemical, luminescence; activation factor at 5 µM; 96,000 tested, under 10 active; recombinant CYP2C19, luciferin-H EGE luminescence; hits give high values; 0 = fully inhibited enzyme, 1 = untreated enzyme;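 active = activation factor of at least 2 at 5 µM in the primary screen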
# CYP2C9 activ = human CYP2C9 activators, primary screen, biochemical, luminescence; hit rate 1.4% among 96,000; Cytochrome P450 2C9 (Homo sapiens), P11712; activation factor at 5 µM; recombinant CYP2C9, luciferin-H conversion; hits give high values; factor 1 = untreated enzyme, 0 = blocked;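 active = activation factor of 2 or more for CYP2C9 at a 5 µM dose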
# A number is an active result; i = inactive; nt = no result given. The list is not random: actives were taken first. Their share in the collection is about 28%.
SMILES,CYP2C19 inhib,CYP2C9 inh,Mac1 fbg inh,Mac1 fbg enh,CYP2C19 act,CYP2C9 activ
CC(C)Oc1ccc(N2CC(C(=O)Nc3ccccc3F)CC2=O)cc1 (stereo not given),i,i,i,i,i,i
COc1cc(OC)cc(C(=O)NCC(=O)OCC(=O)c2ccc3c(c2)-c2ccccc2C3)c1,nt,nt,i,i,nt,nt
COc1cccc(N2CCN(C(=O)c3cccnc3)CC2)c1,71,i,i,i,i,i
COc1ccccc1C(=O)Nc1ccc(N2CCN(Cc3ccccc3)CC2)cc1,i,i,i,i,i,2.5
Cc1cc(Cl)ccc1OCC(=O)NCCCCc1ccccc1,nt,nt,i,i,nt,nt
COC(=O)c1cccc(S(=O)(=O)N2CCCCC2)c1,58,i,i,i,i,i
CCOc1cc(C(=S)N2CCCCC2)ccc1OCC(=O)NCc1ccccc1,57.8,82.8,i,i,i,i
Cc1cccc(NC(=O)COc2ccccc2)c1,83,i,i,i,i,i
CCOc1ncccc1C(=O)OCC(=O)c1cccs1,i,i,i,i,i,i
COc1ccc(C(c2nnnn2C(C)(C)C)N2CCN(c3nc4ccccc4s3)CC2)cc1OC (stereo not given),56,98,i,i,i,i
O=C(Nc1ccc2c(c1)OCCO2)c1ccc(NC(=O)C2CCCO2)cc1 (stereo not given),i,i,i,i,i,i
Cc1ccc(/C(O)=C2\C(=O)C(=O)N(c3cc(C)on3)C2c2cccc(Cl)c2)cc1 (stereo not given),i,i,i,i,i,i
COC(=O)CCC(=O)Nc1nnc(C(F)(F)F)s1,i,i,i,i,i,i
O=C(NCCSc1ccccc1)c1cccnc1,i,i,i,i,i,i
O=S(=O)(c1ccc(Cl)cc1)c1cnc(-c2cccnc2)nc1-c1ccccc1,51.5,i,nt,nt,i,i
CC(C)CCNCC1OCc2ccccc2CO1,nt,nt,i,i,nt,nt
CCn1c(=O)c2c(nc(SCC(=O)NCC3CCCO3)n2C)n(C)c1=O (stereo not given),i,i,i,i,i,i
O=C(CCC1CCCCC1)NCc1ccncc1,89,i,i,i,i,i
O=C(CCSc1nc(-c2ccco2)cc(C(F)(F)F)n1)NCCc1ccccc1,i,51,i,i,i,i
Cc1cc(NC(=O)c2c(F)cccc2F)n(-c2nc3ccccc3[nH]2)n1,i,51.5,nt,nt,i,i
CCc1cc2c(SCC(=O)O)ncnc2s1,i,i,i,i,i,i
CCSc1nnc(NC(=O)c2cc(C)nc3ccccc23)s1,i,i,i,i,i,i
CCOC(=O)C1Cn2c(nc3c(c2=O)C2(CCCC2)Cc2ccccc2-3)S1 (stereo not given),62,i,i,i,i,i
COc1cc(/C=N/NC(=S)Nc2cccc(Cl)c2C)ccc1OCC(=O)N1CC(C)OC(C)C1 (stereo not given),nt,nt,i,i,nt,nt
CN(C)/C=N/c1c(C#N)cnn1-c1ncnc2sc(-c3ccccc3)cc12,86.7,91.7,i,i,i,i
SMILES,CYP2C19 inhib,CYP2C9 inh,Mac1 fbg inh,Mac1 fbg enh,CYP2C19 act,CYP2C9 activ
Cc1ccc(C(=O)C2CCN(CC(=O)Nc3ccc(N(C)C)cc3)CC2)cc1,i,i,i,i,i,i
O=C(NCc1ccc2c(c1)OCO2)c1c(F)c(F)c(F)c(F)c1F,81,i,i,i,i,i
CN(CC(=O)N1CCN(c2ccccn2)CC1)S(=O)(=O)c1ccc(Br)cc1,63,i,i,i,i,i
Cc1cccc(OCc2nnc3n2CCCCC3)c1,i,i,i,i,i,i
Cc1ccc(/C=c2/sc3nnc(-c4ccccc4Cl)n3c2=O)o1,65,68,i,i,i,i
O=S(=O)(c1cccc(C(F)(F)F)c1)N1CCN(c2ccccc2)CC1,i,i,i,i,i,i
COC(=O)CSc1nc(C2CC2)cc(C(F)(F)F)c1C#N,65.5,i,i,i,i,i
Nc1ccc2nc(-c3ccccc3)sc2c1,72,51,i,i,i,i
O=C(CSC1=NCCS1)N1CCN(c2ccc(Cl)cc2)CC1,62,i,nt,nt,i,i
Cc1ccccc1CS(=O)(=O)c1nnc([C@H](Cc2ccccc2)NC(=O)OC(C)(C)C)o1,i,66.2,i,i,i,i
O=C(NNC(=O)C1CCCO1)c1ccc(Cl)cc1 (stereo not given),i,i,i,i,i,i
O=C(C1CCN(S(=O)(=O)N2CCOCC2)CC1)N1CCOCC1,i,i,i,i,i,i
Cc1noc(C)c1C(=O)OC(C(=O)NC1CCCC1)c1ccc(F)cc1 (stereo not given),i,i,i,i,i,i
CC(c1ccccc1F)n1cc(C(=O)NCCc2ccco2)nn1 (stereo not given),i,58.0,i,i,i,i
CC(C)(CS(=O)(=O)[O-])NC(=O)CC[N+](C)(C)CCO,i,i,i,i,i,i
CC(C)CN(CC(C)C)c1nnc(NC(=O)Cn2c(=O)oc3ccccc32)s1,i,i,i,i,i,i
O=C(NCc1ccccc1)c1cccc(S(=O)(=O)NCc2ccccc2)c1,nt,nt,i,i,nt,nt
COC(=O)c1cc(=O)nc2sc3ccccc3n12,i,81.4,i,i,i,i
O=S(=O)(N/N=C/c1c(F)cccc1Cl)c1ccccc1,66,i,nt,nt,i,i
CC1(C)Cc2c(c(-c3ccccc3)nc(N3CCCC3)c2C(N)=O)CO1,i,i,i,i,i,i
CCc1ccc(S(=O)(=O)NCCc2csc(-c3ccccc3)n2)s1,93,74,i,i,i,i
Cc1ccccc1Cn1cc(/C=N/n2cnnc2)c2ccccc21,91.1,74.5,i,i,i,i
Cc1ccc(Cl)cc1N1CCN(C(c2ccc(C#N)cc2)c2nnnn2C2CCCC2)CC1 (stereo not given),i,55.8,i,i,i,i
COc1cc2nc(SCc3ccc(Cl)cc3Cl)n(Cc3cccs3)c(=N)c2cc1OC,i,74,nt,nt,i,i
CCCc1[nH]nc2c1C(c1ccc(O)c(OC)c1)C(C#N)=C(N)O2 (stereo not given),60.3,i,i,i,i,i
COc1cccc(C2=NOC(C(=O)NCCCn3ccnc3)C2)c1 (stereo not given),95.1,82.0,i,i,i,i
Cc1ccccc1OCC(=O)OC(C)CN1CCN(C)CC1 (stereo not given),i,i,i,i,i,i
Cc1cc2c(cc1C)NC(c1nc3ccccc3[nH]1)C1=C(CC(C)(C)CC1=O)N2 (stereo not given),i,i,nt,nt,i,i
N#CC1=C(N)N(c2ccccc2)C(c2cccc([N+](=O)[O-])c2)C1(C#N)C#N (stereo not given),i,53,i,i,i,i

# Bioassay records from PubChem BioAssay.
